Laboratory results: PubChem BioAssay (NCI)
This is part of a sample that, as a whole, favours compounds with a hit. Of some 83,000 tested, about 20% had one in any assay.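 Single-dose data. Exposure time 48 hours. Values below 10 considered active.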 Unmarked numbers belong to inactive results. The source made the active and inactive calls.

Experiments:
Test in all cases: NCI-60 one-dose screen, 48 h (100 = growth as untreated, 0 = no growth, -100 = all killed)
Conditions in all cases: 10 µM unless noted
NCI-H23 lung = tested on: NCI-H23 lung
NCI-H226 lung = tested on: NCI-H226 lung
NCI-H322M lung = tested on: NCI-H322M lung
HOP-62 NSCLC = tested on: HOP-62 NSCLC
NCI-H460 lung = tested on: NCI-H460 lung
HOP-92 NSCLC = tested on: HOP-92 NSCLC
NCI-H522 lung = tested on: NCI-H522 lung
A549/ATCC NSCLC = tested on: A549/ATCC NSCLC
786-0 renal = tested on: 786-0 renal
DU-145 prostate = tested on: DU-145 prostate
K-562 leukemia = tested on: K-562 leukemia
MALME-3M melanoma = tested on: MALME-3M melanoma
MDA-MB-231 breast = tested on: MDA-MB-231 breast
RXF 393 renal = tested on: RXF 393 renal
SF-268 CNS = tested on: SF-268 CNS
SF-295 CNS = tested on: SF-295 CNS
SF-539 CNS = tested on: SF-539 CNS
UACC-257 melanoma = tested on: UACC-257 melanoma
M14 melanoma = tested on: M14 melanoma

SMILES | growth (NCI-H23 lung) | growth (NCI-H226 lung) | growth (NCI-H322M lung) | growth (HOP-62 NSCLC) | growth (NCI-H460 lung) | growth (HOP-92 NSCLC) | growth (NCI-H522 lung) | growth (A549/ATCC NSCLC) | growth (786-0 renal) | growth (DU-145 prostate) | growth (K-562 leukemia) | growth (MALME-3M melanoma) | growth (MDA-MB-231 breast) | growth (RXF 393 renal) | growth (SF-268 CNS) | growth (SF-295 CNS) | growth (SF-539 CNS) | growth (UACC-257 melanoma) | growth (M14 melanoma)
OC(c1cccc(OCc2ccccc2)c1)c1nnc(-c2ccccc2)o1 (stereo not drawn) | 83% | 66.9% | 120% | 107% | 96% | 80.9% | 79.2% | 95.1% | 100% | 107% | 91% | 92.1% | 89.9% | 95.5% | 95.3% | 64% | 93.1% | 94.5% | 105%
O=C(NCCN1CCC(O)CC1)c1cc2c(o1)C(=O)c1ccccc1C2=O | -50.9% (active) | -77.5% (active) | -98.6% (active) | -66.6% (active) | -75.9% (active) | -67.4% (active) | -56.3% (active) | -57.7% (active) | -78.3% (active) | -97.6% (active) | 2.8% (active) | -99.2% (active) | -24.6% (active) | -99% (active) | -54.8% (active) | -96.2% (active) | -97.5% (active) | -86.9% (active) | -85.3% (active)
CN(C)CCOC(=O)Nc1ccc(Cl)cc1 | 102% | 88.8% | 92.2% | 88.4% | 106% | 85.5% | 64.9% | 94.7% | 94.2% | 110% | 90.5% | 114% | 93.8% | 118% | 105% | 103% | 102% | 101% | 90.5%
OC(CBr)c1ccnc2ccccc12 (stereo not drawn) | 96.8% | 92.3% | 102% | 99.1% | 105% | 89.3% | 71.8% | 96.3% | 99.1% | 109% | 92% | 96.3% | 103% | 107% | 100% | 96.6% | 102% | 99.6% | 98%
N#Cc1c(NC(=O)c2ccccc2I)sc2c1CCCC2 | 73.4% | 41.7% | 88.5% | 42.2% | 17.8% | 71.6% | 24.6% | 53.6% | 52.2% | 62.9% | 14.8% | 60.9% | 54.7% | -10.4% (active) | 58.1% | 21.1% | 22.9% | 60.7% | 16.3%
COc1ccc(/C(C)=N/NS(=O)(=O)c2ccc(C)cc2)cc1OC | 105% | 106% | 120% | 117% | 97.8% | 69% | 117% | 102% | 102% | 118% | 111% | 121% | 113% | 115% | 106% | 98.9% | 103% | 104% | 117%
CCN(CC)CCOC(=O)Nc1ccccc1Cl | 105% | 88.1% | 92.7% | 102% | 104% | 82% | 68.9% | 98.7% | 92.1% | 107% | 94.8% | 95.7% | 115% | 117% | 102% | 104% | 102% | 105% | 86.1%
O=C(NCCOCCOCCNc1cccc2c1C(=O)N(C1CCCNC1=O)C2=O)c1cc2c(o1)C(=O)c1ccccc1C2=O (stereo not drawn) | -42.8% (active) | -79.8% (active) | -62.1% (active) | -65.2% (active) | -70.7% (active) | 22.2% | -52.7% (active) | -45.5% (active) | 3.9% (active) | -90.8% (active) | 9.04% (active) | -94.9% (active) | -2.54% (active) | -35.4% (active) | -9.46% (active) | -91.9% (active) | -86.2% (active) | -84.1% (active) | -52.7% (active)
CCNCCNc1cc(-c2cccc(C(F)(F)F)c2)c(C#N)c2nc3ccccc3n12 | -57.6% (active) | -67.2% (active) | -63.1% (active) | -75.1% (active) | -70.4% (active) | -58.1% (active) | -71.3% (active) | -91.9% (active) | -88% (active) | -74.9% (active) | -65.8% (active) | -77.3% (active) | -66.2% (active) | -85.6% (active) | -73.8% (active) | -82.3% (active) | -88.7% (active) | -84.4% (active) | -89.3% (active)
CCCCN1CCN(c2ccc3nc(-c4ccc5nc(-c6ccc(OCC)c(OCC)c6)[nH]c5c4)[nH]c3c2)CC1 | -55.9% (active) | 16.2% | 14.1% | -69.7% (active) | -84.3% (active) | 81.3% | -32.2% (active) | 37.7% | -87.4% (active) | -86.2% (active) | -37.1% (active) | 9.35% (active) | -81.2% (active) | -96.3% (active) | 51.6% | -67.8% (active) | -93.7% (active) | 29% | -28% (active)
Cc1nc2ccc(C(=O)NCc3cc(C(=O)O)c(C)o3)cc2nc1C | 101% | 100% | 96.9% | 77% | 100% | 90.8% | 92.2% | 91.4% | 94.4% | 105% | 110% | 93.4% | 101% | 97.4% | 91.4% | 102% | 96.2% | 87.2% | 91.4%
N#Cc1cccc(-c2nc3ccccn3c2NCCN2CCOCC2)c1 | 98.6% | 93.6% | 87.1% | 72.5% | 98.8% | 93% | 85.8% | 90.4% | 96.1% | 106% | 97.3% | 108% | 94.6% | 96.3% | 90.3% | 101% | 92.2% | 98.8% | 89.9%
COc1ccc(N=c2nc3sc4cc(Cl)ccc4n3c(N)c2C#N)cc1 | 66.5% | 24.4% | 93.4% | 102% | 102% | 88.4% | 88.6% | 62.4% | 22.1% | 105% | 98.9% | 77.4% | 76.4% | 52% | 60.1% | -3.63% (active) | 103% | 61.6% | 70.6%
CCCCCCNCc1cc(C(C)(C)C)cc(CNCCCCCC)c1O | -8.06% (active) | -60.5% (active) | -78.9% (active) | -90.1% (active) | -76.3% (active) | -36.3% (active) | -66% (active) | -85.4% (active) | -90.5% (active) | -78.7% (active) | -48.8% (active) | -73.2% (active) | -83.6% (active) | -93.3% (active) | 9.67% (active) | 29.4% | -89.9% (active) | -84.1% (active) | -88.6% (active)
CCCCCOC(=O)c1cccc(NC(=O)CN(CC)CC)c1 | 102% | 96.7% | 97.6% | 86.8% | 111% | 75.6% | 62% | 95.7% | 81.2% | 104% | 103% | 94.8% | 117% | 106% | 104% | 96.1% | 98.6% | 105% | 86.9%
CC(=O)c1cc2c(o1)C(=O)c1ccccc1C2=O | -33.2% (active) | -59.1% (active) | -92.7% (active) | -57.9% (active) | -71.8% (active) | -9.05% (active) | -56.8% (active) | -44.4% (active) | -93.4% (active) | -97.8% (active) | -24.9% (active) | -97.9% (active) | -21.5% (active) | -93.8% (active) | -62.6% (active) | -93.4% (active) | -98.5% (active) | -88.5% (active) | -88.4% (active)
N=C(N)c1ccc(-c2ccc(-c3ccc(Cl)c(Cl)c3)o2)nc1 | 65.5% | 109% | 42.4% | 5.09% (active) | -78.1% (active) | 84.6% | 78.2% | -35.2% (active) | -74.9% (active) | -18.5% (active) | -1.03% (active) | 105% | -47% (active) | 86% | 98.5% | -70.1% (active) | 38.8% | 107% | -51.8% (active)
